This note sets out measurements from PubChem BioAssay AID1345085 (National Center for Advancing Translational Sciences (NCATS), 2018).

Each structure is given as a SMILES string. Inconclusive results are not listed. Unmarked numbers belong to inactive results. The source made the active and inactive calls. Calls come from the whole dose curve; as a rule, active = well fitted cell-killing curve with a large enough effect; inconclusive = small, poorly fitted or top-dose-only effect, or effect the other way; inactive = no such curve, though single readings can be large or run the other way.
% is set by controls: 0 for no effect and ±100 for the full control effect; potency is the fitted concentration of half-maximal effect.

This experiment relates to Hek293T. The experiment is described as follows: Confirmatory qHTS for gynecologic anti-cancer compounds from libraries of approved drugs and bioactive compounds. Note: nearly all actives have a fitted effect of over 55% in size. Conditions: gynecologic cancer cell panel viability, ATPlite luminescence, 48 h; series mostly up to 57.6 µM; activity change, negative = viability loss: at the top concentration. The method, boiled down:
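Viability is measured as ATP-dependent luciferase light using ATPlite, read 15 min after reagent addition at room temperature. Compounds, in DMSO, span 57.5 uM down to 0.977 nM over 11 threefold steps for 48 h.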
As to `O=c1[nH]c(=O)n([C@H]2C[C@H](O)[C@@H](CO)O2)cc1F`, the Potency was 1.37 µM (active).
On the same count and under the same terms, as for `CC(C)C[C@H](NC(=O)[C@H](CCc1ccccc1)NC(=O)CN1CCOCC1)C(=O)N[C@@H](Cc1ccccc1)C(=O)N[C@@H](CC(C)C)C(=O)[C@@]1(C)CO1`, the figure is 3.43 µM (active); as for `Cc1csc(NC(=O)c2sc3nc4c(c(C(F)(F)F)c3c2N)CCC4)n1`, 0.769 µM (active).
For `COCCOc1nc(-c2ccc(Cl)c(Cl)c2)n(-c2ccc(NC(=O)CCl)cc2)n1`, the Potency was 12.2 µM (active).
Regarding `CN(C)CC/C=C1\c2ccccc2COc2ccccc21`, the “activity change, negative = viability loss” value was -37.8%.
Regarding `COc1cc2c(Nc3ccc(NC(=O)c4ccccc4)cc3)ncnc2cc1OCCCN1CCOCC1`, the Potency was 24.3 µM (active).
Take `CC(C)C[C@H](NC(=O)[C@H](Cc1ccccc1)NC(=O)c1cnccn1)B(O)O`: the Potency is 0.0306 µM (active).
Still for that read-out and setting: as for `CCN(CC)CCNC(=O)c1c(C)[nH]c(/C=C2\C(=O)Nc3ccc(F)cc32)c1C`, the figure is 31.6 µM (active); as for `Nc1ccc(-c2ccc3ncc4ccc(=O)n(-c5cccc(C(F)(F)F)c5)c4c3c2)cn1`, 0.0544 µM (active).
On the same count and under the same terms, as for `NC(=O)c1cnc(-c2ccc(C3(N)CCC3)cc2)c(-c2ccccc2)c1`, the figure is 21.7 µM (active); as for `COc1cccc2c1C(=O)c1c(O)c3c(c(O)c1C2=O)C[C@@](O)(C(=O)CO)C[C@@H]3O[C@H]1C[C@H](N)[C@H](O)[C@H](C)O1`, 3.85 µM (active).
For the compound `Cc1cc(Nc2nc(N[C@@H](C)c3ccc(F)cc3)c(C#N)cc2F)n[nH]1`, the “activity change, negative = viability loss” value is -34.8%.
On to `Cc1ccc(C(=O)Nc2cccc(C(F)(F)F)c2)cc1-c1ccc2nc(NCCN3CCOCC3)ncc2c1`, for which the Potency is 19.3 µM (active).
Take `CS(=O)(=O)c1ccc(C(=O)Nc2ccc(Cl)c(-c3ccccn3)c2)c(Cl)c1`: the “activity change, negative = viability loss” value was -34.4%.
As to `CCN1CCN(Cc2ccc(-c3cc4c(NC(C)c5ccccc5)ncnc4[nH]3)cc2)CC1` (stereo unspecified), the Potency is 27.3 µM (active).
Same read-out and setting: in the case of `CC(Oc1cc(-n2cnc3ccc(CN4CCN(C)CC4)cc32)sc1C(N)=O)c1ccccc1C(F)(F)F` (stereo unspecified) it was 24.3 µM (active); in that of `CCC1C(=O)N(C)c2cnc(Nc3ccc(C(=O)NC4CCN(C)CC4)cc3OC)nc2N1C1CCCC1` (stereo unspecified), 0.0193 µM (active).
As for `COc1cc(Nc2ncc(F)c(Nc3ccc4c(n3)N(COP(=O)(O)O)C(=O)C(C)(C)O4)n2)cc(OC)c1OC`, the “activity change, negative = viability loss” value was -15.2%.
As to `CN(c1nccc(=O)[nH]1)C1CCN(c2nc3ccccc3n2Cc2ccc(F)cc2)CC1`, the “activity change, negative = viability loss” value is -18.3%.
For the compound `Cc1ccc(C(=O)Nc2ccc(CN3CCN(C)CC3)c(C(F)(F)F)c2)cc1C#Cc1cnc2cccnn12`, the Potency is 17.2 µM (active).
The same measure, in the same setting: in the case of `NC(=O)Nc1cc(-c2cccc(F)c2)sc1C(=O)NC1CCCNC1` (stereo unspecified) it was 0.273 µM (active); in that of `O=C(c1ccc(/C=C/c2n[nH]c3ccccc23)cc1)N1CCNCC1`, 21.7 µM (active).
In the case of `COc1cc2nccc(Oc3ccc(NC(=O)Nc4cc(C)on4)c(Cl)c3)c2cc1OC`, the “activity change, negative = viability loss” value was -9.87%.
Turning to `O=c1c(-c2ccc(O)cc2)coc2cc(O)cc(O)c12`, the “activity change, negative = viability loss” value is 10.9%.
Turning to `Cc1cc(C2CCCCC2)n(O)c(=O)c1`, the Potency was 11.1 µM (active).
On the same count and under the same terms, as for `Cc1nc(Nc2n[nH]c3c2CN(C(=O)NC(CN(C)C)c2ccccc2)C3(C)C)c2sccc2n1` (stereo unspecified), the figure is 9.68 µM (active); as for `CC(C)Oc1ccc2c(=O)c(-c3ccccc3)coc2c1`, 4.85 µM (active); as for `O=C(c1ccc(F)c(F)c1Nc1ccc(I)cc1F)N1CC(O)([C@@H]2CCCCN2)C1`, 24.3 µM (active).
With `Cc1cc(Nc2nc(N[C@@H](C)c3ncc(F)cn3)ncc2Cl)n[nH]1`, the “activity change, negative = viability loss” value was 17.7%.
As to `Cc1ccc(C(=O)Nc2ccc(CN3CCN(C)CC3)c(C(F)(F)F)c2)cc1C#Cc1cnc2[nH]ncc2c1`, the Potency was 21.7 µM (active).
Still for that read-out and setting: as for `C[C@@H](Oc1cc(-c2cnn(C3CCNCC3)c2)cnc1N)c1c(Cl)ccc(F)c1Cl`, the figure is 21.7 µM (active).
In the case of `COC(C(=O)N1Cc2[nH]nc(NC(=O)c3ccc(N4CCN(C)CC4)cc3)c2C1)c1ccccc1` (stereo unspecified), the “activity change, negative = viability loss” value was 3.38%.
For the compound `O=C1c2c(O)ccc(O)c2C(=O)c2c(NCCNCCO)ccc(NCCNCCO)c21`, the Potency was 0.863 µM (active).
For the compound `CC(C)CC(=O)Nc1n[nH]c2c1CN(C(=O)C1CCN(C)CC1)C2(C)C`, the Potency is 1.37 µM (active).
Consider `COc1cc(Nc2ncc3c(n2)-c2ccc(Cl)cc2C(c2c(F)cccc2OC)=NC3)ccc1C(=O)O`, for which the “activity change, negative = viability loss” value is -7.66%.
`COc1ccc(-c2nc3ccc(C4=NNC(=O)CC4C)cc3[nH]2)cc1` (stereo unspecified): the Potency is 2.17 µM (active).
